In all, about 340,000 compounds went through this assay and about 240 (0.071%) were called active. Calls follow the shape of the full dose curve. The sample as a whole holds a higher share of actives than the screen did.
target: Snurportin-1 (Homo sapiens) + GTP-binding nuclear protein Ran (Homo sapiens) + Importin subunit beta-1 (Homo sapiens) (UniProt O95149+P62826+Q14974); test: qHTS Assay for Inhibitors of RanGTP induced Rango (Ran-regulated importin-beta cargo) - Importin beta complex dissociation; conditions: Biochemical FRET Rango-importin beta; series mostly up to 46.1 µM; also: nearly all actives have a fitted effect of over 45% in size
From the text: NIH Molecular Libraries Probe Production Centers Network [MLPCN] NIH Chemical Genomics Center [NCGC] MLPCN Grant: R03 MH090808-01A1 Assay Submitter (PI): Petr Kalab NCGC Assay Overview: The small GTPase Ran regulates transport of macromolecules between the nucleus and the cytoplasm (nuclear transport) and has important functions in mitotic spindle assembly, nuclear envelope (NE) formation and nuclear pore complex (NPC) assembly. RanGTP gradient is thought to promote spindle assembly by providing a spatial clue to microtubule nucleation and Aurora A activation. Because the localized release and binding of importin alpha cargos relays this spatial clue to SAFs, inhibitors of the Rango - importin beta complex can then be used in further understanding their role in cell cycle specifically in mitosis progression. […] Activation of Aurora A has been linked to different types of cancer and a number of Aurora kinase inhibitors are being developed as potential canter therapeutics; therefore, identified inhibitors of this complex could be developed into potential anti-mitotic probes for cancer treatment. Purified recombinant proteins Rango - importin beta and RanGTP-RCC1 stock premixes were provided by the assay submitter. The assay used a fluorescence resonance energy transfer (FRET) Rango biosensor that contains the IBB of human snurportin 1 flanked by yellow fluorescent protein (EYFP) at the amino terminus and cerulean CFP10 at the carboxy terminus. […] RanGTP binding to the complex (in the presence of RCC1) releases the Rango from the complex. The flexibility of the IBB in the freed Rango allows the donor - acceptor fluorophores to interact, resulting in a high FRET signal. Inhibitors will therefore be identified based on the ability to interfere with the FRET signal increase. DMSO treated and no RanGTP-RCC1 (buffer only) wells were used as negative and positive controls respectively. FRET readings were obtained at two time points. FRET reading prior to importin beta addition (pre-read) were used flag potential compound interference; FRET reading after importin beta addition (post-read) were used to identify inhibitors.
NCGC Assay Protocol Summary: Two and a half uL/well of Rango- importin beta premix solution (0.1 uM Rango, 0.25 uM importin beta, 1x PBS, 1mM DTT, 0.02% Tween-20, 0.1% BSA final concentrations) was dispensed into 1536-well assay plates (Greiner, solid black medium-binding plates) with Aurora Discovery BioRAPTR Flying Reagent Dispenser (FRD; Beckton-Dickenson). Compound solution (23 nL) was transferred to the assay plate using Kalypsys pin tool equipped with a 1536-pin tool and incubated at room temperature for 5 min followed by a FRET pre-read using the PerkinElmer Envision plate reader. Two and a half uL/well of RanGTP-RCC1 premix solution (0.6 uM Ran, 2mM GTP, 0.2 uM RCC1, 1x PBS, 1mM DTT, 0.02% Tween-20, 0.1% BSA final concentrations) were then added and incubated at room temperature giving a final reaction volume of 5uL. After 45min FRET post-read was obtained via the Envision plate reader using the same optics and settings as the pre-read (CFP/YFP optimized dual optical module D450/D505; excitation mirror CFP 430/24 nm; and emission filters CFP 486/10 nm and YFP 530/10 nm).
Potency is read from the fitted curve at half-maximal effect.

Potency, inactive:
O=C(Nc1ccn(CCCNCc2ccc3[nH]ccc3c2)c(=O)n1)OCc1ccccc1
Cn1c(CNC(=O)C(C)(C)C)nc2ccccc21
CC1(C)C(=O)CCC2(C)C1=CCC1C2C(=O)CC2(C)C1CCC2(O)C(=O)CO (stereo not given)
C=C(C)CNC(=S)Nc1ccc(S(=O)(=O)Nc2cnc3ccccc3n2)cc1
O=C(Cc1ccc(S(=O)(=O)N2CCOCC2)s1)Nc1ccc(Br)c(C(F)(F)F)c1
NC(=O)C1CCN(C(=O)c2cc(S(=O)(=O)N3CCN(c4ccccc4)CC3)ccc2Cl)CC1
COc1ccc(C2NCCCC2c2ccccc2)cc1 (stereo not given)
Oc1c(CN2CCOCC2)ccc(CN2CCOCC2)c1O
O=C(O)c1ccccc1/C=N/Nc1ccc(S(=O)(=O)Nc2ccc(Cl)cc2)cc1[N+](=O)[O-]
O=C(c1ccc2c(c1)C(=O)N(Cc1ccncc1)C2=O)N1CCN(S(=O)(=O)c2ccc(OC(F)(F)F)cc2)CC1
CCCCC(=O)NC(c1ccc(OC)c(OC)c1)c1ccc2cccnc2c1O (stereo not given)
COC(=O)Cc1c(C)c2ccc(OCC(=O)NCc3ccc4c(c3)OCO4)cc2oc1=O
CCOc1ccc(/C=C(/C#N)c2nnc(N3CCOCC3)n2-c2ccccc2)cc1OC
CCCCN1CC(CO)Oc2cccc(F)c2S1(=O)=O (stereo not given)
O=C1OC(Cc2ccccc2)C(c2ccccc2)C1=O (stereo not given)
S=C(Nc1ccccc1)Nc1ccc2ccccc2c1
COc1ccc(CC(=O)NC(C)c2ccc(Cl)c(Cl)c2)cc1S(=O)(=O)N1CCOCC1 (stereo not given)
CCc1c(Nc2ccccc2C)nc(N)[nH]c1=O
CC(C=Cc1ccccc1)=NNS(=O)(=O)c1ccc([N+](=O)[O-])cc1
CN(C)c1ccc(CSc2ccccc2)cc1
CCOC(=O)C1(C)NC(c2ccco2)C2C(=O)N(c3ccccc3)C(=O)C21 (stereo not given)
O=[N+]([O-])c1cc2ccccc2nc1-c1ccccc1
C#CCOCCOCCOCCNc1nc(N2CCOCC2)nc(N2CCN(C(=O)[C@H](Cc3ccc(O)cc3)n3cc(CCO)nn3)CC2)n1
Cn1c(NC(=O)c2ccccc2)nc2ccccc21
O=C1OCC2=C1C(c1ccc(Cl)cc1)c1cc3c(cc1O2)OCO3 (stereo not given)
CCN1CCC(O)(/C=C/c2ccc(C)cc2)C(C(=O)/C=C/c2ccc(C)cc2)C1 (stereo not given)
CC(NC(=O)c1ccccc1)C(=O)Nc1ccccc1 (stereo not given)
COc1cccc(CC(=NO)c2cccc(OC)c2)c1
C=CCOC(=O)N1CCC2CC1c1cc(-c3ccc(OC)cc3)ccc12 (stereo not given)
C=CCN1C=C(C(=O)c2ccccc2)C(=O)CC1
NC(=O)c1ccc(N2CCCC2)nc1
O=[N+]([O-])c1ccc(NS(=O)(=O)c2ccccc2)c(Cl)c1
Cc1cc(NC(=O)c2cc3ccccc3o2)no1
C[C@]12CCC(=O)C=C1C=CC1C2CC[C@@]2(C)C1CC[C@@]21CCC(=O)O1 (stereo not given in full)
COC(=O)C1=C(C)N(c2ccc(Br)cc2)C(=O)/C1=C\c1ccco1
O=C(O)c1ccc([N+](=O)[O-])cc1Sc1ccsc1
CCOc1cc(C(=O)Nc2ccc(S(=O)(=O)Nc3cnc4ccccc4n3)cc2)cc(OCC)c1OCC
Cc1nn(-c2ccc(F)cc2)c(Cl)c1/C=C(/CCC(=O)O)c1nc2ccccc2s1
Cc1ccc(S(=O)(=O)n2oc(=O)c(C3CCCCC3)c2N)cc1
COc1ccc(NS(=O)(=O)c2ccc(N3CCOCC3)c(NC(=O)/C=C/C(=O)O)c2)cc1
CC1=CC(=NNS(=O)(=O)c2ccc([N+](=O)[O-])cc2)CC(C)(C)C1
CC(=O)N1CCc2ccc(N)cc21
CCc1c(Nc2ccccc2Cl)nc(N)[nH]c1=O
O=C(O)C1C2C=CC(O2)C1C(=O)Nc1ccccn1 (stereo not given)
CCOc1ccc(S(=O)(=O)N2CCN(C(=O)c3oc4ccccc4c3C)CC2)cc1
O=c1[nH]c2c(c(=O)n1-c1ccccc1)CCO2
O=C(NN=CC=Cc1ccccc1)C(O)C(O)C(=O)NN=CC=Cc1ccccc1 (stereo not given)
OCCN1CCN(CCO)C1=S
Cc1cccc(C2c3c(n(C)c(=O)n(C)c3=O)N=C3c4ccccc4C(=O)C32)c1 (stereo not given)
Cc1ccccc1N1CCN(C(=O)c2cccnc2)CC1
NC(CSC1(c2ccccc2)c2ccccc2-c2ccccc21)C(=O)O (stereo not given)
CC(=NNC(=O)c1ccncc1)c1ccc(Cl)c(Cl)c1
NC(=O)c1ncn([C@@H]2O[C@H](CN=C3NS(=O)(=O)c4ccccc43)[C@@H](O)[C@H]2O)n1
CC(C)OC(=O)c1ccc(NCc2cc(O)ccc2O)cc1Cl
COC1=CC(=O)OC(c2ccc(OC)cc2)C1 (stereo not given)
C/C(=N\Nc1ccc(Cl)nn1)c1ccccc1O
COc1ccc(NC(=O)/C(N=Nc2cccc(S(=O)(=O)Nc3ccc(SC(F)F)cc3)c2)=C(\C)O)cc1
O=C(NN=Cc1ccccc1)c1ccccc1
CCC1(C)COC(c2ccc(OC)c(OC)c2)OC1 (stereo not given)
COC(=O)c1ccc(NCc2cc(O)ccc2O)cc1
CCOC(=O)C1CCCN(C(=O)Cn2ncc3c(=O)oc4ccc(C)cc4c32)C1 (stereo not given)
COC(=O)c1ccc(CNC(=O)Cn2cc(C)c(=O)[nH]c2=O)cc1
CCN(CC(=O)Nc1c(F)cccc1F)C(=O)Cc1cccs1
O=C1C(Cl)=C(Oc2ccccc2)C(=O)c2ccccc21
O=C1C2C3C=CC(C3)C2C(=O)N1c1ncc([N+](=O)[O-])s1 (stereo not given)
Cc1c(CCC(=O)O)c(=O)oc2cc(OCc3ccc(Br)cc3)ccc12
Cc1[nH]c(N)nc(=S)c1CCCNc1ccccc1
COc1ccc(-c2ccc3c(c2)[C@@H]2C[C@H](N(C)S(=O)(=O)c4ccccc4)[C@H]([C@H](C)O)C(=O)N2CC3)cc1
COc1ccc(-c2nnc(-c3ccc4ccccc4c3)o2)cc1
c1ccc(C(=NNc2nc3ccccc3s2)c2ccccn2)cc1
CN(O)C(=S)c1ccccc1
O=C(CCC(=O)N1CCN(S(=O)(=O)c2ccc(Cl)cc2)CC1)NCc1cccc(C(F)(F)F)c1
O=S(=O)(Cc1ccc(Cl)cc1Cl)c1ccc(Cl)cc1
COc1cc2c(cc1OC)C(c1cccc([N+](=O)[O-])c1)=NCC2
Cn1c(N)cc(=O)n(C)c1=S
COc1cccc(/C=N/Nc2ccc(S(=O)(=O)Nc3ccccc3C(=O)O)cc2[N+](=O)[O-])c1O
NN=C(NN=Cc1ccccc1)c1ccccc1
Nc1ccc2[nH]c(=S)sc2c1
COc1cc(O)c2c(=O)c3c(O)c(O)ccc3oc2c1OC
O=C(Nc1c(Br)cc2c(c1Br)Cc1ccccc1-2)C(F)(F)F
C(#CCN1CCOCC1)CCCN1CCOCC1
Cc1ccc(S(=O)(=O)N2CCN(C(=O)COC(=O)/C=C/c3cccc(Cl)c3)CC2)c(C)c1
O=C(Cc1ccc(Cl)cc1)c1ccccc1
O=C(O)C(c1cccs1)C1(O)CCCCC1 (stereo not given)
CCOc1ccc(CCNC(=O)COC(=O)C2CCN(S(=O)(=O)c3ccccc3)CC2)cc1OCC
c1ccc2c(c1)OC1OC2Oc2ccccc21
CN1C(c2ccc(F)cc2)=CS/C1=C(/C#N)c1nnc2n1-c1ccccc1SC2
O=c1[nH]c(=S)[nH]c(O)c1/C=C1\C=Nc2ccccc21
CCNC(=S)NCC
COc1ccc(C(CNC(=O)c2cccc(S(=O)(=O)Nc3ccc(Br)cc3)c2)N(C)C)cc1 (stereo not given)
O=C(CC1Sc2ccccc2NC1=O)NNc1ccc(Cl)c(Cl)c1 (stereo not given)
Cc1cc([N+](=O)[O-])c(=O)[nH]c1C
CCOC(=O)C1=NN(c2ccc(Cl)cc2)/C(=C/C2=NCCc3cc(OC)c(OC)cc32)S1
Cc1nc(N)sc1-c1ccccc1
O=c1nc(NO)ccn1C1CCCO1 (stereo not given)
CCN1C[C@@H]2[C@@H]3C(=O)N(C)C(=O)[C@@H]3[C@](C)(C1=O)N2C(=O)c1ccccc1
Oc1cccc(CCc2ccccn2)c1
O=C1c2ccccc2C(=O)C1C(=O)C1CC1
COCCNc1nc2nonc2nc1N(C)Cc1ccc(C)cc1
C/C(=N\Nc1ccccc1)c1cccs1
COCCNc1ncnc2c1nc1n2CCCC1
COCCN(C(=O)C(C)N1C(=O)c2ccccc2C1=O)c1c(N)n(CC(C)C)c(=O)[nH]c1=O (stereo not given)
O=C(NN=Cc1ccc([N+](=O)[O-])cc1)C1CC1
CC(=O)OC1CCC2C3CCC4=C(CC(F)C(=O)C4)C3CCC12C (stereo not given)

Potency, active:
Cn1c(-c2ccc(C(=O)c3ccccc3)s2)nc2ccccc21 8.2 µM [inconclusive]
O=C(/C=C/Nc1ccc(S(=O)(=O)Nc2cnc3ccccc3n2)cc1)c1cccnc1 3.26 µM [inconclusive]
O=C(CN1C(=O)/C(=C\c2ccc(C(F)(F)F)cc2)Sc2ccccc21)NCc1ccco1 11.6 µM [inconclusive]
CCCCN=C1N/C(=C\c2ccco2)C(=O)N1c1ccccc1 14.6 µM [inconclusive]
COc1cc2c(cc1OC)C(/C=C/c1ccco1)=NCC2 8.2 µM [inconclusive]
COCCNc1nc2nonc2nc1N1CCCC1c1nccs1 (stereo not given) 18.4 µM [inconclusive]
